The list is not random: actives were taken first. Their share in the collection is about 3%.
TbPYK inhibitor – T. brucei pyruvate kinase inhibition | TbPYK enzyme, Kinase-Glo Plus ATP luminescence, 45 min | Potency, µM (doses to about 76.8 µM), for inactives: at the highest dose activity, negative = inhibition, usual class: inhibitors | AID 624173 | Q57TT1 | 410,000 tested, 0.12% active; note: nearly all actives have a fitted effect of over 50% in size
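T. brucei PYK with substrate was exposed to pin-transferred compounds across a concentration series, then started with 130 uM ADP (final). After 45 min at room temperature, Kinase-Glo Plus luminescence was read, normalized and curve-fitted.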
LmPK inhibitor – inhibitors of Leishmania mexicana pyruvate kinase; Potency, µM (top dose mostly 57.5 µM), for the others: at the highest dose activity change, negative = inhibition, actives largely listed as inhibitors; 290,000 tested, 0.37% active; Q27686; purified LmPK, Kinase-Glo ATP luminescence, 1 h
Target sequence (Q27686 whole entry, looked up): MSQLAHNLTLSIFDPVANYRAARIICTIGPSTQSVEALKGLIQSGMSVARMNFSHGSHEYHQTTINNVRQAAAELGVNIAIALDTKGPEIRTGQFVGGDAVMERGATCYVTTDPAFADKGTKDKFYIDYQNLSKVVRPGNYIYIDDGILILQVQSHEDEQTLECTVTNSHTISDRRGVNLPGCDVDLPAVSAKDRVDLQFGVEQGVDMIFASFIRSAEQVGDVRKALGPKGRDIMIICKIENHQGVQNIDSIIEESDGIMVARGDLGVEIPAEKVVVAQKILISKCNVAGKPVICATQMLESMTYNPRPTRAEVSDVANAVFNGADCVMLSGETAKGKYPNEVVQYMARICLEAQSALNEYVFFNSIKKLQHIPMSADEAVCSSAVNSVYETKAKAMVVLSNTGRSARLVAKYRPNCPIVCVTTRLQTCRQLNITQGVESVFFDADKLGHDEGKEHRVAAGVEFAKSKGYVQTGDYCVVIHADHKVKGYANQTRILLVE
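qHTS format; LmPK 0.1 nM; substrates PEP 0.5 mM and ADP 0.1 mM. One-hour room-temperature incubation, then coupled luciferase luminescence; 0.5 nM enzyme wells mark activation.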
Sm TGR inh – S. mansoni TGR enzyme inhibition. purified TGR, DTNB reduction, TNB absorbance 405 nm. Potency, µM (doses to about 114 µM), inactives show at the top dose activity change, negative = inhibition, hits mostly inhibitors. 360,000 tested, 3% active. AID 485364; note: nearly all actives have a fitted effect of over 60% in size
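TGR 20 nM + NADPH 100 uM (dispensed conc.), cpd preinc 15 min RT; start with NADPH (500 uM addition) then DTNB (15 mM addition). Kinetic TNB absorbance, 405 nm filter. Four-parameter Hill fit across titration.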
RE007 growth inh – less growth of the S. pombe RE007 Vpr strain; S. pombe RE007 Vpr strain, BacTiter-Glo ATP luminescence, 24 h; 360,000 tested, 0.21% active; AID 651644; Potency, µM (series often up to 92.2 µM), inactives show at the highest dose activity change, negative = less growth, most hits filed as inhibitors; active = well fitted falling curve with a large enough effect; inconclusive = small, poorly fitted or top-dose-only effect; inactive = no such curve, though single readings can be large or run the other way; note: nearly all actives have a fitted effect of over 50% in size
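Fission yeast RE007 carrying one integrated HIV-1 vpr copy, seeded at OD 0.01 in PMG+AL medium with 23 nL pinned compound. Grown 24 h at 30 degrees; viability read by BacTiter-Glo luminescence after 5 min.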
* = called active by the depositor; ! = repeats disagree; [ ] = remark or other dose. Unless noted, calls come from the whole dose curve; as a rule, active = well fitted curve in the direction sought with a large enough effect; inconclusive = small, poorly fitted or top-dose-only effect, or another doubt; inactive = no such curve, though single readings can be large; an effect the other way counts as inactive or inconclusive. % is set by controls: 0 for no effect and ±100 for the full control effect; potency is the fitted concentration of half-maximal effect.

For N/C(=N\OC(=O)c1ccc(Cl)c(Cl)c1)c1cccnc1 the results were TbPYK inhibitor 6%, LmPK inhibitor -8%, Sm TGR inh -3% and RE007 growth inh -4%.
For C/C(=N/OC(=O)c1c(F)cccc1F)c1nccs1 the results were TbPYK inhibitor -21%, LmPK inhibitor 13µM*, Sm TGR inh 9% and RE007 growth inh -12%.
`CN1C(=O)NC(c2ccccc2)C2=C1CN(Cc1ccco1)C2=O` (stereo not drawn) gave TbPYK inhibitor -3%, LmPK inhibitor 4%, Sm TGR inh 35µM* and RE007 growth inh 5%.
`CCOc1ccccc1O[C@@H](c1ccccc1)[C@@H]1CNCCO1` gave TbPYK inhibitor -6%.
For CCCC1=C(C(=O)OCC)C(c2ccco2)C(C#N)=C(N)O1 (stereo not drawn) the results were TbPYK inhibitor 1%, LmPK inhibitor 1%, Sm TGR inh 32µM* and RE007 growth inh 0%.
`O=C(O)c1cccc(Cn2c(Cl)c(/C=N/NC(=O)c3cc4ccccc4cc3O)sc2=O)c1` gave TbPYK inhibitor 0%, LmPK inhibitor 4%, Sm TGR inh 32µM* and RE007 growth inh -7%.
`CCC1(c2ccccc2)NC(=O)N(CC(=O)Nc2cc(S(=O)(=O)N3CCCCC3)ccc2N(C)C)C1=O` (stereo not drawn) gave TbPYK inhibitor 7%, Sm TGR inh 4% and RE007 growth inh 1%.
For O=C(NCc1ccccn1)C1CCCN(S(=O)(=O)c2cc(Cl)ccc2Cl)C1 (stereo not drawn) the results were TbPYK inhibitor -12% and RE007 growth inh -13%.
`Cc1cccc(N2CCN(S(=O)(=O)c3ccc(-c4cc(C(F)(F)F)on4)s3)CC2)c1C` gave TbPYK inhibitor -4% and Sm TGR inh -2%.
Screening NC(=S)N=Nc1c(O)[nH]c2ccccc12 returned TbPYK inhibitor -4%, LmPK inhibitor -1%, Sm TGR inh -6% and RE007 growth inh 3%.
`CCCCNC(=O)c1ccc(-c2nc(CS(=O)(=O)c3ccc(C)cc3)c(C)o2)cc1` gave TbPYK inhibitor -4% and Sm TGR inh 40µM*.
For CCOC(=O)c1cc(-c2ccco2)nc2c1c(C)nn2CCC#N the results were TbPYK inhibitor -5%, LmPK inhibitor -1%, Sm TGR inh 4µM* and RE007 growth inh -14%.
Screening CCc1ccccc1N(CC)C(=O)Cn1nc(Cc2ccncc2)c2ccccc2c1=O returned TbPYK inhibitor -2% and Sm TGR inh -1%.
O=C1C(Cl)=C(NCCCO)C(=O)c2ccccc21 was read as TbPYK inhibitor -9%, LmPK inhibitor -12%, Sm TGR inh 33% and RE007 growth inh inconclusive.
`CCCSCCCNC(=O)c1cc2n(n1)CCCN(Cc1ccc(C)cc1)C2=O` gave TbPYK inhibitor 6% and Sm TGR inh 3%.
Screening COCCn1c(=O)c(-c2cn(C)c3ccccc23)nc2cnc(Oc3ccc(OC)cc3)nc21 returned TbPYK inhibitor -1%.
Screening CCN(C(=O)C(C)N1C(=O)/C(=C/c2ccco2)SC1=S)C1CCS(=O)(=O)C1 (stereo not drawn) returned TbPYK inhibitor inconclusive, LmPK inhibitor 12%, Sm TGR inh 40µM* and RE007 growth inh 12%.
Screening COc1ccccc1NC(=O)C1=C(C)Nc2ncnn2C1c1ccccn1 (stereo not drawn) returned TbPYK inhibitor 0% and Sm TGR inh 5%.
`CCCS(=O)(=O)c1nc(S(=O)(=O)c2ccc(C)cc2)c(NCc2ccccn2)s1` gave TbPYK inhibitor -15%, LmPK inhibitor 2%, Sm TGR inh 7.9µM* and RE007 growth inh 3%.
`Cc1[nH][nH]c(=O)c1C(c1ccc(-c2ccc(Cl)c(Cl)c2)o1)c1c(C)[nH][nH]c1=O` gave TbPYK inhibitor -11%, LmPK inhibitor -1%, Sm TGR inh 40µM* and RE007 growth inh 14%.
`O=c1[nH]c(=S)n(-c2ccccc2F)c(O)c1C=NCc1ccco1` gave TbPYK inhibitor 4%, LmPK inhibitor 1%, Sm TGR inh -21% and RE007 growth inh -3%.
CC1(C)CC(=O)C2=C(C1)OC(N)=C(C#N)C21CCC2(CC1)OCCO2 was read as TbPYK inhibitor -10%, LmPK inhibitor 4%, Sm TGR inh 22µM* and RE007 growth inh -7%.
`COc1ccc(C(=O)n2nc(-c3ccco3)nc2SC)cc1OC` gave TbPYK inhibitor -16%, LmPK inhibitor 8%, Sm TGR inh 10µM* and RE007 growth inh -20%.
`Cc1oc(-c2ccc3c(c2)OCCO3)cc1C(=O)O` gave TbPYK inhibitor inconclusive, LmPK inhibitor 14µM*, Sm TGR inh inconclusive and RE007 growth inh inconclusive.
For Nc1c(Cl)cc(C2=NCCn3c2c2ccc([N+](=O)[O-])cc2[n+]3[O-])cc1Cl the results were TbPYK inhibitor -11%, Sm TGR inh 40µM* and RE007 growth inh -10%.
CC(C)(C)NC(=O)[C@H]1CN(Cc2cccnc2)CCN1C[C@@H](O)C[C@@H](Cc1ccccc1)C(=O)N[C@H]1c2ccccc2C[C@H]1O was read as TbPYK inhibitor -5%.
For COc1ccc(CNC(=O)CN2C(=O)c3cccnc3Oc3ccc(C)cc32)cc1 the results were TbPYK inhibitor 10%[15.4 µM] and Sm TGR inh -10%.
Screening O=C(OCn1ncc(Br)c(Br)c1=O)c1ccc(F)cc1 returned TbPYK inhibitor -1%, LmPK inhibitor 1%, Sm TGR inh 2µM* and RE007 growth inh inconclusive.
For Cc1ccnc(Nc2nc3ccccc3o2)n1 the results were TbPYK inhibitor inconclusive, LmPK inhibitor 22µM*, Sm TGR inh -8% and RE007 growth inh -21%.
`Cc1ccccc1NC(=S)c1ccc2ccccc2n1` gave TbPYK inhibitor -9%, LmPK inhibitor 1%, Sm TGR inh 50µM* and RE007 growth inh -5%.
`CCOC(=O)/C(C#N)=C\C1=C(N2CCCC2)CC(C)(C)OC1` gave TbPYK inhibitor -4%, LmPK inhibitor -2%, Sm TGR inh -7% and RE007 growth inh inconclusive.
`Cc1ccc(C(=O)/C=C/Nc2ccccc2C(N)=O)o1` gave TbPYK inhibitor -6%, LmPK inhibitor -27%, Sm TGR inh inconclusive and RE007 growth inh -4%.
